HT1080 IDH1KD tx – qHTS for induction of synthetic lethality in tumor cells producing 2HG: qHTS for the HT-1080-IDH1KD cell line; HT-1080 IDH1 knockdown viability, ATP luminescence, 48 h; Potency, µM (titrated, usually from 46.1 µM), inactives show top-dose activity, negative = toxicity, usual class: cytotoxic; actives 2% (n = 360,000); AID 686971, 2013;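 note: potency is the fitted concentration of half-maximal effect; 0% = DMSO wells and -100% = cell-free medium wells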
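CellTiter-Glo luminescence after 48 h compound exposure at 37 degrees C of IDH1-knockdown HT-1080 cells in 5% FBS RPMI. %Activity scaled between DMSO wells and cell-free media wells, with curves fitted and assigned curve classes.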
HT1080-NT tox – qHTS for induction of synthetic lethality in tumor cells producing 2HG: qHTS for the HT-1080-NT fibrosarcoma cell line | HT-1080-NT fibrosarcoma viability, CellTiter-Glo ATP luminescence, 48 h | Potency, µM (highest dose often 46.1 µM), without a hit: at the top dose activity, negative = less viability, hits mostly cytotoxic | actives 1.6% (n = 360,000) | AID 686970, 2013;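 note: NT is the 2HG producing partner of a matched IDH1 knockdown line; potency is the fitted concentration of half-maximal effect; 0% = DMSO-treated cells and -100% = media-only wells without cells; nearly all actives have a fitted effect of over 55% in size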
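Luminescent CellTiter-Glo readout after 48 hours of compound exposure at 37 degrees C defined viability of HT-1080-NT cells. Activity was normalized to DMSO wells and cell-free media wells; concentration-response curves were fitted and assigned curve classes.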
ELG1 DNA repair – qHTS screen for small molecules that inhibit ELG1-dependent DNA repair in human embryonic kidney (HEK293T) cells expressing luciferase-tagged ELG1 | Potency, µM (titrated, usually from 46.1 µM), inactives show at the highest dose activity change, negative = inhibition, usual class: inhibitors | AID 504467, 2011 | actives 2.3% (n = 330,000) | HEK293T ELG1-luciferase reporter, luminescence, 16 h; DNA damage induced by 5-fluorouridine; note: potency is the fitted concentration of half-maximal effect; nearly all actives have a fitted effect of over 55% in size
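DMSO vehicle served as the neutral condition. Each well held 2,000 cells given 5-fluorouridine plus compound; after 16 hr at 37 °C/5% CO2, ONE-Glo was added and luciferase measured 30 min later.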
IL-1B inflam inh – qHTS for Inhibitors of Inflammasome Signaling: IL-1-beta AlphaLISA Primary Screen. THP-1 LPS/ATP IL-1B secretion, AlphaLISA, 16 h; stronger effect = lower value. activity change, % at 57.5 µM. actives 4.7% (n = 360,000); in the data active = activity change below about -50%; inconclusive = mostly about -30% to -49%
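Secreted IL-1B measured by AlphaLISA bead assay after 16 h compound exposure of THP-1 cells; compounds (final up to 57.5 uM) added 1 h before LPS (250 ng/mL) and ATP (1.25 mM) stimulation; lower signal means less secretion.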
TDP1 cell noCPT – qHTS for Inhibitors of human tyrosyl-DNA phosphodiesterase 1 (TDP1): qHTS in cells in absence of CPT. Potency, µM (titrated, usually from 46.2 µM), inactives show top-dose activity change, negative = growth inhibition, actives largely listed as inhibitors. DT40 Tdp1-/- hTDP1 cells, no CPT, ATP luminescence, 48 h. actives 15% (n = 420,000); note: potency is the fitted concentration of half-maximal effect; nearly all actives have a fitted effect of over 55% in size
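Growth of hTDP1-complemented DT40 Tdp1-knockout cells is measured by ATP luminescence after at least 48 hr compound exposure at 37 °C, with DMSO substituting for the 20 nM CPT used in the parallel screen.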
TDP1 cell CPT – qHTS for Inhibitors of human tyrosyl-DNA phosphodiesterase 1 (TDP1): qHTS in cells in presence of CPT. actives 12% (n = 420,000). Potency, µM (highest dose often 46.2 µM), for inactives: top-dose activity change, negative = growth inhibition, actives largely listed as inhibitors. AID 686979, 2013. chicken DT40 Tdp1-/-;hTDP1 cells + 20 nM CPT, ATP luminescence, 48 h; note: potency is the fitted concentration of half-maximal effect; nearly all actives have a fitted effect of over 55% in size
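Cell growth measured by CellTiter-Glo luminescence after a minimum 48 h, 37 C compound exposure with 20 nM CPT in Tdp1-knockout DT40 cells stably expressing hTDP1, seeded 400/well; qHTS titration format.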
Starred values were filed as active, the others as inactive; ? = inconclusive; . = no result given; [ ] = remark or other dose. Hits are enriched below; roughly 19% of the tested compounds scored in any of these assays. Unless noted, calls come from the whole dose curve; as a rule, active = well fitted curve in the direction sought with a large enough effect; inconclusive = small, poorly fitted or top-dose-only effect, or another doubt; inactive = no such curve, though single readings can be large; an effect the other way counts as inactive or inconclusive. Unless noted, % is set by controls: 0 for no effect and ±100 for the full control effect.

SMILES	HT1080 IDH1KD tx	HT1080-NT tox	ELG1 DNA repair	IL-1B inflam inh	TDP1 cell noCPT	TDP1 cell CPT
COc1ccc(CNCCCn2cnc3c(SC)ncnc32)cc1	-5%	-2%	.	-1	4%	7%
CC1=NN(C(N)=S)C(=O)C1N=Nc1ccccc1C(=O)O (stereo not drawn)	-8%	0%	-4%	-4	-12%	-5%
CCOC(=O)/C=C/C(=O)Nc1ccccc1-c1ccccc1NC(=O)/C=C/C(=O)OCC	23µM*	?	?	-83*	5.2µM*	4.6µM*
Cc1ccc(NC(=O)CCC(=O)Nc2nnc(C3CCCCC3)s2)cc1	26%	2%	18%	13	2%	13%
CC1CCN(c2ncnc3c2cnn3Cc2ccc(Cl)cc2)CC1	-16%	-13%	?	0	18µM*	18µM*
O=C(CNC(=O)C12CC3CC(CC(C3)C1)C2)N1CCN(S(=O)(=O)/C=C/c2ccccc2)CC1	1%	1%	?	0	?	?
CC1(C)Cc2c(cnn2-c2ccc(F)cc2)C(NC(=O)c2ccoc2)C1 (stereo not drawn)	14%	3%	-1%	3	0%	-25%
OCCN1CCN(c2nccn3ccnc23)CC1	0%	11%	.	8	-2%	2%
Cc1ccc(CNC(=O)c2ccc(CN3CC(=O)N4CCCCC4C3=O)cc2)cc1 (stereo not drawn)	.	.	.	.	-16%	-3%
COc1ccc(-n2cc(CNCCc3cscn3)c(-c3ccccc3Cl)n2)cc1	-21%	-10%	-1%	-63*	12µM*	16µM*
COc1ccc(Nc2c(-c3ccccn3)nc3ccc(Cl)cn23)cc1	.	.	.	.	1.6µM*	12µM*
COc1ccc2c(c1)c(C(=O)N/N=C/c1cccc(O)c1)c(C)n2C	13%	19%	-20%	-9	10µM*	18µM*
CCOC(=O)C1=C[C@@H](CC)N(S(=O)(=O)c2ccc([N+](=O)[O-])cc2)[C@H]1c1ccccc1	3%	7%	.	22	?	21µM*
O=C(OCc1cn([C@@H]2CN(CC3CCCCC3)[C@@H](c3ccccc3)C[C@H]2O)nn1)c1ccccc1	-10%	-3%	.	-1	18µM*	?
COCCN(CCOC)CC(O)COC(c1ccccc1)c1ccccc1 (stereo not drawn)	-21%	1%	-4%	-3	15µM*	0%
Cc1ccc(C(=O)Nc2cccc(C(F)(F)F)c2)cc1NC(=O)c1c[nH]c2cc(C(F)(F)F)ccc2c1=O	12%	7%	?	38	?	5.2µM*
CCOC(=O)c1c(C)[nH]c(C)c1S(=O)(=O)N1CCC(C(=O)NCc2ccc(N(C)C)cc2)CC1	.	.	.	.	-19%	-12%
Cc1cc(-c2nc(-c3ccncc3)no2)ccc1[N+](=O)[O-]	24%	16%	?	-8	?	15µM*
O=S(=O)(c1cnc(Cl)c(Cl)c1)N1CCCc2ccccc21	?	?	?	-101*	16µM*	18µM*
Cc1ccccc1NC(=O)C(C)OC(=O)CCC(=O)c1ccccc1 (stereo not drawn)	0%	9%	.	?	-7%	3%
COc1ccc(/C=N/Nc2nc(-c3cccnc3)nc3ccccc23)cc1OC	-25%	-14%	6.5µM*	-52*	3.7µM*	16µM*
Cc1ccc(NC(=O)CCc2c[nH]c3ccccc23)nc1	?	?	?	31	2.6µM*	2.6µM*
CC(NC(=O)CSc1n[nH]c(-c2ccccc2Cl)n1)c1nc2ccccc2[nH]1 (stereo not drawn)	.	.	.	.	-3%	-6%
O=C(c1ccncc1)N1CCC2(CCN(Cc3nccs3)CC2)CC1	.	.	.	.	-7%	-2%
Cc1cccc(-c2cc(-c3ccccc3)nc(SCC(=O)Nc3ccccc3)c2C#N)c1	.	.	.	.	-2%	0%
SMILES	HT1080 IDH1KD tx	HT1080-NT tox	ELG1 DNA repair	IL-1B inflam inh	TDP1 cell noCPT	TDP1 cell CPT
O=C(C1CCCCC1)N1C[C@H](n2cc(-c3ccc(F)cc3)nn2)[C@@H](O)C[C@@H]1c1ccc(Cl)cc1	?	?	.	-56*	16µM*	?
CCOc1ccccc1N(CC)C(=O)Cn1ncc2c1-c1ccccc1OC2	.	.	.	.	16µM*	21µM*
CCOCCCn1c(SCC(=O)NC2CCCC2)nc2ccccc2c1=O	11%	1%	-17%	?	?	?
CCOC(=O)c1c(C)n(C)c2cc(Br)c(C)cc12	8%	11%	-17%	0	-12%	-7%
CC1(c2nnnn2-c2ccc3c(c2)OCCO3)CCC(=O)N1CC(F)(F)F (stereo not drawn)	12%	13%	.	60	-19%	-20%
CCOC(=O)C1=C(c2ccccc2)NC(=O)NC1c1ccc(O)c(Cl)c1 (stereo not drawn)	13µM*	12µM*	?	.	?	?
CC1=C(C(=O)N2CCOCC2)CC(CC(=O)NC2CCCC2)C(=O)N1Cc1ccccc1 (stereo not drawn)	8%	3%	.	19	-11%	6%
COc1ccc([C@H]2C[C@H](n3cc(COC(=O)c4ccccc4)nn3)[C@@H](O)CN2CC2CCCCC2)cc1	13%	9%	.	14	?	-25%
Cc1ccc(-c2[nH]c3ccccc3c2SCCNC(=O)c2ccc(S(=O)(=O)N(C)C)cc2)cc1	.	.	.	.	5.8µM*	5.8µM*
COc1ccc(-c2[nH]ncc2CN2CCN(Cc3cccs3)CC2)c(F)c1	0%	-5%	?	26	?	-10%
CC(=O)NCc1ccc(S(=O)(=O)N2CCN(c3ccccn3)CC2)cc1	13%	13%	3%	-1	-12%	-28%
c1cn2c(-c3ccoc3)cncc2n1	0%	23%	.	0	-17%	-26%
COc1ccc(OC)c(NC(=O)c2cc(-c3ccc(Cl)s3)nc3ccccc23)c1	.	.	.	.	15µM*	-28%

High-throughput results as filed in PubChem BioAssay.
